ELG1 DNA repair = qHTS screen for small molecules that inhibit ELG1-dependent DNA repair in human embryonic kidney (HEK293T) cells expressing luciferase-tagged ELG1 | HEK293T ELG1-luciferase reporter, luminescence, 16 h; DNA damage induced by 5-fluorouridine | Potency, µM (titrated, usually from 46.1 µM), for the others: at the top dose activity change, negative = inhibition, hits mostly inhibitors | 330,000 tested, 2.3% active | AID 504467, 2011; further: potency means the concentration at half of the fitted maximal effect; nearly all actives have a fitted effect of over 55% in size
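Quantitative HTS, concentration-response format. 2,000 cells/well co-treated with 5-fluorouridine and compound, 16 hr in 5% CO2 at 37 °C; ONE-Glo luminescence read after 30 min.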
VP16 counter = VP16 counterscreen qHTS for inhibitors of ROR gamma transcriptional activity. Drosophila S2 Gal4-VP16 UAS-luciferase, luminescence, 20 h. Potency, µM (series often up to 53.6 µM), inactives show at the highest dose activity, negative = inhibition, usual class: inhibitors. 310,000 tested, 3.5% active;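 further: Gal4-VP16 expression switched on by copper sulfate through the metallothionein promoter; potency means the concentration at half of the fitted maximal effect; nearly all actives have a fitted effect of over 50% in size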
TSHR antagonist = Antagonists of the Thyroid Stimulating Hormone Receptor: HTS campaign; 330,000 tested, 0.2% active; activity change, negative = inhibition, % at 11.5 µM; TSHR-expressing cells, TSH-stimulated cAMP HTRF, 2 h; hits give low values; AID 504810, 2011; Thyrotropin receptor (Homo sapiens), P16473;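 active means activity change below a set negative limit, meaning inhibition stronger than a set level, cut at about -70% in these data; inconclusive means activity change between two set negative limits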
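Read-out is FRET at 665 nm (cryptate excitation 337 nm) from a cryptate-tagged anti-cAMP antibody, competed by cell cAMP against cAMP-d2. Compounds are tested on freshly harvested TSHR cells challenged with 4nM TSH (EC80) for 2 hours at 37 deg C.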
FBPA coupling cs = qHTS Assay for Inhibitors of Fructose-1,6-bisphosphate Aldolase from Giardia Lamblia: Coupling assay counterscreen | coupling enzyme system counterscreen, AmpLite Red fluorescence | activity change, negative = inhibition, % at 58.2 µM, hits read low | 290,000 tested, 0.67% active; in the data active means activity change below about -30%
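Final compound at 57.5 uM, incubated 10 min at RT with coupling enzyme reagent (glyceraldehyde-3-phosphate), then 20 min with substrate and AmpLite Red detection. Fluorescence read at 525/598 nm; tests interference with the coupling assay, not aldolase inhibition.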
RORgamma inh = qHTS for inhibitors of ROR gamma transcriptional activity. Nuclear receptor ROR-gamma (Mus musculus), P51450. Drosophila S2 Gal4-RORgamma UAS-luciferase reporter, 20 h. Potency, µM (highest dose often 53.6 µM), without a hit: at the top dose activity change, negative = inhibition, usual class: inhibitors. 310,000 tested, 5.4% active; further: potency means the concentration at half of the fitted maximal effect; nearly all actives have a fitted effect of over 60% in size
Target sequence (P51450 whole entry, looked up, the tested form may be a part): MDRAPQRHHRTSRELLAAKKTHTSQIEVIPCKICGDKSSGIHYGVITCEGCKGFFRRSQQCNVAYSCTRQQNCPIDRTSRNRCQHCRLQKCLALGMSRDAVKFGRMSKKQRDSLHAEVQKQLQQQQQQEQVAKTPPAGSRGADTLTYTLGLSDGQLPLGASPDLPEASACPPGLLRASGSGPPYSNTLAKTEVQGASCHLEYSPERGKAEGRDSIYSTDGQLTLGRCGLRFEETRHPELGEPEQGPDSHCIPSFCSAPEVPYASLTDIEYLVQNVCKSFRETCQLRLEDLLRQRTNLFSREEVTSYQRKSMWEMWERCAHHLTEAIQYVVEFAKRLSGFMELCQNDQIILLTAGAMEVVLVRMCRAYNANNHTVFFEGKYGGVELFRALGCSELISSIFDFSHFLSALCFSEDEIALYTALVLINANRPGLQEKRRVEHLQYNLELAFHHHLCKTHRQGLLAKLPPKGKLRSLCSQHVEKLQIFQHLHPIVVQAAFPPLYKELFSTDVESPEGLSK
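Luminescence from a UAS-regulated Photinus luciferase reporter in stably transfected Drosophila Schneider cells is measured; decreased signal marks ROR gamma inhibition. Fusion expression is induced by 700 uM copper sulfate for 20 hr.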
* marks the source's active call; other numbers are inactive results; ? = inconclusive; nt = no result shown; ! = a repeat was not active; [ ] = another dose, or the depositor's remark. This is a sample that favours compounds with a hit; in the whole collection about 8% have one here. Unless noted, the call rests on the fitted dose curve; in most records, active means well fitted curve in the direction sought with a large enough effect; inconclusive means small, poorly fitted or top-dose-only effect, or another doubt; inactive means no such curve, though single readings can be large; an effect the other way counts as inactive or inconclusive. On the % scale 0 is the no-effect control and ±100 the full control effect.

SMILES	ELG1 DNA repair	VP16 counter	TSHR antagonist	FBPA coupling cs	RORgamma inh
COCCNC(=O)c1c(NC(=O)c2ccco2)n(Cc2ccccc2)c2nc3ccccc3nc12	?	-1.0%	-1.2	-33.2*	-23.8%
O=C1C(I)=CC(=C(c2cc(I)c(O)c(I)c2)c2ccccc2C(=O)O)C=C1I	nt	3.7%	nt	nt	-8.4%
Cc1ccc(N2C(=O)NC(=O)/C(=C/C=C/c3ccco3)C2=O)cc1	?	10µM*	-8.2	1.6	12.6µM*
CCC(C)n1c(O)c(C=NCCc2ccccc2)c(=O)[nH]c1=S (stereo not given)	-12.7%	?	6.3	-1.2	10µM*
C=C(C)[C@@H]1CC[C@]2(C(=O)O)CC[C@]3(C)C(CCC4[C@@]5(C)CC[C@H](O)C(C)(C)C5CC[C@]43C)C12 (stereo not given in full)	3.1%	-5.6%	-7.1	0.0	3.16µM*
CCN1C[C@@]2(COC)CCC(OC)[C@]34C5C[C@]6(O)[C@@H](OC)C[C@](OC(C)=O)(C([C@H](OC)C23)[C@H]14)C5[C@H]6OC(=O)c1ccc(OC)cc1 (stereo not given in full)	nt	-11.3%	nt	-0.7	-0.2%
C[n+]1c(-c2ccccc2)c2cc(N)ccc2c2ccc(N)cc21	?	12.6µM*	-12.6	-38.6*	?
Cc1ccc(NC(=S)NC2CC3CCC(C2)N3Cc2ccco2)cc1C (stereo not given)	3.4%	-18.8%	3.8	1.1	14.1µM*
CC(C)(C)c1cc(O)ccc1O	nt	3.16µM*	nt	nt	3.55µM*!
N#CC(C#N)=NNc1ccc(OC(F)(F)F)cc1	nt	0.355µM*	nt	12.0	1µM*
CN(C)C(=O)Oc1ccc(OCc2nc3ccccc3[nH]2)cc1	?	11.2µM*	1.6	3.2	?
COc1ccc(C2=CCC3CCCCN3C2)cc1OC (stereo not given)	?	nt	-5.9	nt	nt
CCn1c(=O)oc2cc(NC(=O)CCl)ccc21	?	?	-1.4	-0.9	11.2µM*
O=[N+]([O-])c1ccc(NCc2ccccc2)c2nonc12	-0.9%	-4.7%	-0.8	-11.7	-2.9%
CNCC(N)C(=O)O (stereo not given)	nt	-3.8%	nt	-0.4	-2.9%
CN1CCN(c2ccc(N)c(N3CCN(C)CC3)c2)CC1	-0.5%	-13.9%	-1.8	-39.4*	-3.3%
O=C(CCN1CCN(c2ccccc2)CC1)c1ccc(Br)cc1	7.9%	?	2.7	1.3	35.5µM*
O=C(c1ccccc1)N1CCC2(CC1)OCCO2	1.0%	-1.9%	1.9	1.5	-0.2%
CC(C)c1ccc(N2C(=O)NC(=O)/C(=C/C=C/c3ccco3)C2=O)cc1	?	12.6µM*	0.1	3.0	-98.5%
COc1cc(C(C)=O)ccc1OC(=O)N(C)c1ccccc1	-13.7%	-0.2%	-121.9*	-4.7	0.5%
ClC1=C(Cl)C(Cl)(C2(Cl)C(Cl)=C(Cl)C(Cl)=C2Cl)C(Cl)=C1Cl	nt	7.08µM*	nt	-14.2	8.91µM*
Cc1ccc(OP(=O)(Oc2ccc(C)cc2)Oc2ccc(C)cc2)cc1	nt	-17.8%	nt	nt	40.2%
CC(=O)O[C@@H]1C[C@@]2(C)C(c3ccoc3)C[C@H]3O[C@]32[C@]2(C)C(=O)C(O)=C3C(C)(C)C(=O)C=C[C@]3(C)C12 (stereo not given in full)	nt	12.6µM*	nt	1.1	?
C=C1C(=O)O[C@@H]2C[C@@H](C)[C@H]3C=CC(=O)[C@]3(O)C[C@@H]12	12.7%	?	6.7	-1.7	7.08µM*
CC(=O)OC1C[C@@]2(C)C(c3ccoc3)C[C@H]3O[C@@]32[C@@]2(C)C(=O)C(O)=C3C(C)(C)C(=O)C=C[C@]3(C)C12 (stereo not given in full)	nt	3.16µM*	nt	-3.0	3.16µM*
SMILES	ELG1 DNA repair	VP16 counter	TSHR antagonist	FBPA coupling cs	RORgamma inh
O=c1cc(-c2ccc(O)c(O)c2)oc2cc(O)cc(O)c12	?	11.2µM*!	-1.5	-3.3	22.4µM*!
Cc1cccc(C)c1N	nt	-2.0%	nt	nt	19.0%
CCN1C[C@]2(C)CC[C@H](OC)[C@@]34[C@H]1C1(OCO[C@@]15C[C@H](OC)C1C[C@]3(O)C5[C@H]1OC)[C@@H](O)[C@H]24	nt	-4.6%	nt	1.6	7.1%
CCCCC/C=C\C/C=C\C/C=C\C/C=C\CCCC(=O)N[C@H](C)CO	nt	-9.6%	nt	-2.0	-2.7%
Cn1c(=O)cc(OCCCC(=O)N2CCC3(CC2)OCCO3)c2ccccc21	?	7.4%	6.5	2.5	?
c1ccc(C2CO2)cc1 (stereo not given)	nt	7.2%	nt	nt	0.4%
CSc1ccccc1C(=O)C1CCCN(Cc2ccccn2)C1 (stereo not given)	3.6%	-23.4%	4.7	0.0	11.2µM*
CN1CCN(c2ccc(N)cc2)CC1	5.8%	0.7%	-14.0	-10.2	-12.0%
Cc1cc(C)cc(OP(=O)(Oc2cc(C)cc(C)c2)Oc2cc(C)cc(C)c2)c1	nt	4.2%	nt	nt	-4.4%
Cc1ccc(-c2cc(-c3ccc(C)cc3)[n+](-c3ccc(C(=O)[O-])cc3)c(-c3ccc(C)cc3)c2)cc1	?	nt	-0.4	nt	nt
Oc1cc(Cl)cc(Cl)c1	nt	-1.1%	nt	nt	28.0%
O=C(c1ccc(Cl)cc1)C1CCCN(Cc2ccc3ncccc3c2)C1 (stereo not given)	?	7.08µM*	36.4	-2.9	?
CN1C(=O)C(Cc2cccc3ccccc23)C(=O)N(C)C1=O	-0.2%	-5.1%	11.4	-21.2	2.3%
CCC(C)n1c(=O)[nH]c(C)c(Br)c1=O (stereo not given)	nt	3.6%	nt	0.3	10.9%
COc1ccc(CN2C(=O)NC(=O)/C(=C/c3ccc(OC)c(OC)c3OC)C2=O)cc1	?	1.26µM*	12.6	14.0	-40.6%
CCOP(=S)(OCC)N1CCOCCOCCN(P(=S)(OCC)OCC)CCOCCOCC1	-19.0%	-15.1%	-3.4	3.5	7.7%
S=C(Nc1ccccc1)Nc1cccc(Br)c1	-2.3%	7.6%[10 µM]	6.5	-1.9	11.2µM*
O=C(/C=C/c1ccccc1)C1C(=O)c2ccccc2C1=O	?	8.91µM*	-7.6	-6.0	?
COC(=O)c1ccccc1N	nt	-7.7%	nt	nt	8.7%
C[C@H]1[C@H](OC(=O)CCC(=O)NCc2ccc(C(=O)O)cc2)O[C@@H]2O[C@@]3(C)CC[C@H]4[C@H](C)CC[C@@H]1C24OO3	?	-0.4%	-6.2	4.6	-5.4%
CCCCn1c(=O)c(C=Nc2cc([N+](=O)[O-])ccc2OC)c(O)n(CCCCl)c1=O	20.6µM*	-9.4%	-0.6	-5.5	?
CN1C(=O)[C@]23CC4=CC=C[C@H](O)[C@H]4N2C(=O)[C@@]1(CO)SS3	nt	0.2%	nt	-7.8	0.0447µM*
CC12CC[C@H]3[C@@H](CCC4(O)C[C@H](O)CCC34/C=N/NC(=O)c3ccccc3Cl)C1(O)CCC2C1=CC(=O)OC1 (stereo not given in full)	-2.6%	-1.2%	-0.2	0.8	-19.6%
OC[C@H]1O[C@@H](n2cnc3cc(Cl)c(Cl)cc32)[C@H](O)[C@@H]1O	8.91µM*	nt	-5.9	nt	nt
CC(C)Oc1cc(-n2c(=S)[nH]c3ccccc3c2=O)c(Cl)cc1Cl	13.6%	5.01µM*	-10.1	0.8	2.82µM*
